The supplement of paper PMC6555819

These sequences were tested on PPARg:RXRa (NR concentration 180 nM, RXRa partner concentration 90 nM) (assay: PBM binding z-score (relative to random genomic background probes); higher = stronger binding; sequences stand for … in GC…GCGATTGACAGCGTAGAATGAAGG).
Procedure, shortened: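 Custom Agilent 4×180K protein-binding microarrays carried double-stranded probes, each with a 34-nt variable region. These regions held direct-repeat seeds, single-nucleotide variants, half-site ablations and random human genomic background sequences. Ligand-free nuclear receptor dimers were incubated on the arrays for 1 h, antibodies against each partner (one per run) detected binding, and scanned fluorescence was regression-normalized. Binding z-scores take the random background probes as reference.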

Sequence	PBM binding z-score
TCTTGTAGATCAAGCAGGCTAAGAAAGCCTGAGT	-0.409
ACTAGCAGACCAAGGGTCACTCAAGATTAGTCCG	4.94
GCGACTGGGGCAAAGCCGGTTACCATAAGGTTGG	0.627
ATATGTAGGGTATCGGGTCATTCAGTTTGCGCAT	5.64
CGTCCAAGGTTATAGGAGGTCAGTGAAGACAGAT	1.35
ACTATTAGTTGAGACGAAGGCAACCGATAGGTTG	0.452
CCGACTGGGGCAGAAGGTTACCATAAGCCAGCCC	1.92
TCATATAGCTAAACAGGTGAAAGTCCGTAAGTTA	0.667
CGAACTAGGTCGGAACAGGACAGTGAAGGATGAT	1.23
TAGCCTAGGTCATTGGGCCAGTATCGTACGCATC	3.26
TCTCGGAGGACACGAAGGGCAGAGCTTTCCAGAG	-0.047
TCTGCTAGGTCAGTTGGTCAGTTAACGAGCTGCC	0.334
ACTAGCAGGCCAAGGGTCACTTAAGATTAGTCCG	8.13
CCTCGGGGGACAGAAGGTCAGAGCTGTCCGCTTT	0.517
GCTCGGATGACAAGGTCAGAGCTTTGTCCGTAGA	0.116
CCTACTGGGCCACCAGGTCATTGATATCAACGTT	4.32
TGAATGAGGTTAAAGAACAGGGAACGTGGCGTCG	2.53
GCGACTGGGGCATCAGCAGGTTACGATAACTTAA	1.05
TAGCCTAGGTCATTCAGGAGCCAGTATAGAAAGC	1.84
ACTGACAGGTGAGTGAAGGTAACTCAGCTGGACG	0.398

Sequence	PBM binding z-score
AATACAGGGTCATCGTAGGCCAGAGGACGCACAG	6.68
CGAACTGGGTCATTGACAGGACAGTGAATAGTAA	6.77
GCTTACGAGTCAAAGGTTATAGCATGAATAGAAT	5.72
CCTAGTTGGTCCGGAGGTCACACACCGGATATGA	2.4
TAGCCTAGGTCATGCAGGCCAGTATAGTGTCGGC	2.19
TAGCATAGGTCATGGGCCAGTATACCACGCGAAC	5.56
TCATACAGGTAAAAGGTGAAAGTCGGTGTGGTAA	6.38
TCAAGCAGGCCAGAGGGTCACTCAAGAGGTACGG	1.67
CTACCAAGGTGAACAAGGTCGTCGATTACTATTC	1.41
TCTGCTAGGTCAACGAGGGTCAGCTAATCTGCTA	3.36
TCTTGTGGATCAGCAGGTTAAGAAAGCTGGCCAA	-0.589
CCTACTGGACCATTCAGAGGTCATTGATCATATG	0.988
ATCGAAAGATCGACGAGGTGAGTATACACCGTTT	0.902
CCAGACAGGTGAGAAGGTAAGTCAGCCTCGATTA	0.255
GTGACTGGGGCAAAGCAGGTTACCATAAGGTTGG	2.32
GCTAGCAGGCCATTTGGGTCACTGAATGACGGGC	0.576
TCATATAGGTAAATGCTAGGTAAAAGTCCGATCT	0.914
ACAGACAGGTGATGAAGGGAACTCAGGCTATCAT	0.754
GCTAGTTGGTCAGTAAAAGGTCACACCCCGGTCG	2.69
ACTATTTGTTGACTTAGGGCAACCGATACGACGC	0.97
